# Records with an inconclusive call do not appear. Calls of active or inactive are those of the source. The call rests on the fitted dose curve.
# Target: Acetylcholinesterase (Homo sapiens) (UniProt P22303)
# Assay: Acetylcholinesterase (AChE) small molecule antagonists: colormetric cell-based qHTS assay (AID 1347395); further: nearly all actives have a fitted effect of over 30% in size
# Conditions: SH-SY5Y cells AChE activity, colorimetric (Ellman); series mostly up to 115 µM; activity, negative = inhibition: at the top concentration
# Procedure, shortened: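 SH-SY5Y cells, plated overnight at 37 C, were exposed to compounds for 30 min at 37 C and 5% CO2. Acetylthiocholine plus DTNB was then added, and thiocholine from endogenous AChE was quantified colorimetrically after 90 min at 37 C.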
# On the % scale 0 is the no-effect control and ±100 the full control effect.
# Acetylcholinesterase (Homo sapiens), sequence (P22303 whole entry, looked up): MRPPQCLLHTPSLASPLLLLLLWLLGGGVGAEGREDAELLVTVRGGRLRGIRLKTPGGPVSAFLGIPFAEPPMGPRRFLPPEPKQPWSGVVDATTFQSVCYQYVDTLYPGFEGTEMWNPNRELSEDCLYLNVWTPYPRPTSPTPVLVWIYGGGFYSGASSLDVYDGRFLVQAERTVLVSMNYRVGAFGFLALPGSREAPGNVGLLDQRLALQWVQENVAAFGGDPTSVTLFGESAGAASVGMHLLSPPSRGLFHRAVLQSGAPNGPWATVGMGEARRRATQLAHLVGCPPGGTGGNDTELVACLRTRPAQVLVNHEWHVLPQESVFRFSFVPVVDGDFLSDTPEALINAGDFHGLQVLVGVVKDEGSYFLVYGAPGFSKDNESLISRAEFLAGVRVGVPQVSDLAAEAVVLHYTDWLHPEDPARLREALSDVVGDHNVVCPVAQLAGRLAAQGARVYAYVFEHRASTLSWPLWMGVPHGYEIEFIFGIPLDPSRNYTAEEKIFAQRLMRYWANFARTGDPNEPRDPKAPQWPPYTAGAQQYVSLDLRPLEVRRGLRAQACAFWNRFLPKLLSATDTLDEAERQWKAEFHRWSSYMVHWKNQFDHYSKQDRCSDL
Structure (SMILES),"activity, negative = inhibition",Potency
FC(F)(F)c1ccccc1-n1ccnc1,1.02% [at 52.9 µM] (inactive),–
O=C(O)Cc1cn(-c2ccccc2)nc1-c1ccc(Cl)cc1,0.793% [at 52.9 µM] (inactive),–
O=C(O)c1ccc(S(=O)(=O)O)cc1C(=O)O,0.516% (inactive),–
CCCCCC(C)N (stereo not given),-0.402% [at 52.9 µM] (inactive),–
C=CCCCCCCCCC(=O)O,–,inactive
CC(C)c1ccc(C(C)C)cc1,–,inactive
Cc1cc2c(C(C)C)c(O)c(O)c(C=O)c2c(O)c1-c1c(C)cc2c(C(C)C)c(O)c(O)c(C=O)c2c1O,5.56% [at 52.9 µM] (inactive),–
C[C@@H]1[C@H](O)[C@@H](C)/C=C/C=C\C=C\C=C\C=C\C=C\C=C\[C@H](O[C@@H]2O[C@H](C)[C@@H](O)[C@H](N)[C@@H]2O)C[C@@H]2O[C@](O)(C[C@@H](O)C[C@@H](O)[C@H](O)CC[C@@H](O)C[C@@H](O)CC(=O)O[C@H]1C)C[C@H](O)[C@H]2C(=O)O (stereo in doubt),4.98% (inactive),–
Nc1nnnn1-c1ccccc1,2.2% [at 52.9 µM] (inactive),–
C/C(Cl)=C/CCl,-0.419% (inactive),–
CCCCCCCCCCCCCCCCCBr,0.585% [at 23.6 µM] (inactive),–
CC(C)NNC(=O)c1ccncc1,2.57% [at 52.9 µM] (inactive),–
C=C(C)C1CC=C(C)C(=O)C1 (stereo not given),-2.02% (inactive),–
C=C(C)C(=O)OCCCCCCOC(=O)C(=C)C,0.421% (inactive),–
CCOC(=O)c1cccnc1,1.94% [at 52.9 µM] (inactive),–
CC(=O)c1ccc(O)cc1,–,inactive
CC[C@H](NC(C)C)[C@H](O)c1ccc(O)c2[nH]c(=O)ccc12,-1.35% [at 52.9 µM] (inactive),–
ClC/C=C/CCl,–,inactive
C#C[C@]1(O)CC[C@H]2[C@@H]3CCC4=CC(=O)CC[C@@H]4[C@H]3CC[C@@]21CC,–,inactive
CCCCCCCCOCCC#N,1.72% (inactive),–

Structure (SMILES),"activity, negative = inhibition",Potency
CC(=O)OCCCc1ccccc1,0.429% (inactive),–
COc1ccc(C(Cl)=C(c2ccc(OC)cc2)c2ccc(OC)cc2)cc1,–,inactive
CC(=O)c1ccc([N+](=O)[O-])cc1,-0.102% (inactive),–
CCCC(O)C(CC)CO (stereo not given),–,inactive
CCN(CCC#N)c1ccc(N=Nc2c(Cl)cc([N+](=O)[O-])cc2Cl)cc1,4.08% (inactive),–
C=CCNC(N)=S,–,inactive
O=S(=O)(O)C(F)(F)F,0.841% (inactive),–
CC(CN(C)C)C(C)(O)Cc1ccc(Cl)cc1 (stereo not given),-4.33% [at 52.9 µM] (inactive),–
COC(=O)/C=C\C(=O)OC,–,inactive
CCOC(=O)C(=O)CCCCCCl,-2.81% [at 52.9 µM] (inactive),–
NC(N)=O,–,inactive
O=C[C@H](O)[C@H](O)[C@H](O)CO,0.549% (inactive),–
Cc1cc(C)nc(NS(=O)(=O)c2ccc(N)cc2)n1,–,inactive
CN1C(CSCC(F)(F)F)Nc2cc(Cl)c(S(N)(=O)=O)cc2S1(=O)=O (stereo not given),-5.52% [at 52.9 µM] (inactive),–
C=COCC(C)C,2.79% (inactive),–
CO[C@@]1(NC(=O)CSCC#N)C(=O)N2C(C(=O)O)=C(CSc3nnnn3C)CS[C@@H]21,-3.03% [at 52.9 µM] (inactive),–
Cc1ccc(C)c([N+](=O)[O-])c1,2.95% (inactive),–
OCC1CC2CC1C1CCC(CO)C21 (stereo not given),0% (inactive),–
CC(=O)O[C@]1(C(C)=O)CC[C@H]2[C@@H]3C=C(C)C4=CC(=O)CC[C@]4(C)[C@H]3CC[C@@]21C,–,inactive
O=C[C@@H](O)[C@H](O)[C@H](O)CO,3.68% (inactive),–

# From PubChem BioAssay (Tox21)
